Shown are actives, neighbours in structure and some others; about 9.2% of the full set was active somewhere.
SMN2 splice up: enhancers of SMN2 splice variant expression; HEK293 SMN2-luciferase splicing reporter, luminescence, 30-36 h; Potency, µM (series often up to 46.1 µM), without a hit: at the top dose activity change, positive = activation, hits mostly activators; hit rate 2.8% among 210,000; also: % of control where 0% means no effect; nearly all actives have a fitted effect of over 55% in size
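HEK293 cells carry an SMN2 […]–luciferase reporter in which exon 7 inclusion puts luciferase in frame. Cells were plated 10-12 h before compound addition, then incubated 30-36 h at 37C. ONE-Glo luminescence was read; sodium butyrate at 4.5 mM final served as control.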
Rab9 prom act: activators of Rab9 promoter; Huh7 Rab9 promoter-luciferase reporter, luminescence, 24 h; Potency, µM (titrated, usually from 9.22 µM), for inactives: at the highest dose activation, negative = inhibition, most hits filed as activators; hit rate 2.8% among 320,000; AID 485297; also: % of control where 0% means no effect; nearly all actives have a fitted effect of over 60% in size
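Promoter activation is measured as luciferase luminescence in Huh7 cells stably transfected with a Rab9 promoter–luciferase construct, following 24 h compound exposure at 37 °C and 10 min reagent incubation at ambient temperature.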
NPC1 prom act: NPC1 promoter activation | Huh7 NPC1 promoter luciferase reporter, 24 h | hit rate 2.4% among 320,000 | Potency, µM (titrated, usually from 9.22 µM), for the others: at the top dose activation, most hits filed as activators; also: % of control where 0% means no effect; nearly all actives have a fitted effect of over 60% in size
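Huh7 reporter cells (NPC1 promoter driving luciferase) are dosed with compound for 24 h at 37 °C, 5% CO2; luciferase detection reagent is then added and luminescence measured after 10 min at ambient temperature.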
ELG1 genotoxic: inducers of genotoxicity in HEK293T ELG1-luciferase cells. HEK293T ELG1-luciferase reporter, luminescence, 16 h. hit rate 1.3% among 330,000. Potency, µM (titrated, usually from 46 µM), for the others: at the highest dose activity change, positive = activation, most hits filed as activators; also: % of control where 0% means no effect; nearly all actives have a fitted effect of over 60% in size
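Genotoxicity was scored as increased ELG1-luciferase reporter signal, measured by ONE-Glo luminescence (30 min, room temperature). Compound or vehicle exposure of the HEK293T reporter cells lasted 16 hr at 37°C.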
FLuc counter: firefly luciferase modulation, counter-screen for miR-21 project; AID 588342; purified FLuc, Km substrates, luminescence inhibition; Potency, µM (doses to about 57.5 µM), inactives show at the highest dose activity change, negative = inhibition, usual class: inhibitors; hit rate 6.9% among 360,000; P08659;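 also: plate controls were vehicle for no effect and reference inhibitor for full effect; nearly all actives have a fitted effect of over 55% in size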
Target sequence (P08659 whole entry, looked up): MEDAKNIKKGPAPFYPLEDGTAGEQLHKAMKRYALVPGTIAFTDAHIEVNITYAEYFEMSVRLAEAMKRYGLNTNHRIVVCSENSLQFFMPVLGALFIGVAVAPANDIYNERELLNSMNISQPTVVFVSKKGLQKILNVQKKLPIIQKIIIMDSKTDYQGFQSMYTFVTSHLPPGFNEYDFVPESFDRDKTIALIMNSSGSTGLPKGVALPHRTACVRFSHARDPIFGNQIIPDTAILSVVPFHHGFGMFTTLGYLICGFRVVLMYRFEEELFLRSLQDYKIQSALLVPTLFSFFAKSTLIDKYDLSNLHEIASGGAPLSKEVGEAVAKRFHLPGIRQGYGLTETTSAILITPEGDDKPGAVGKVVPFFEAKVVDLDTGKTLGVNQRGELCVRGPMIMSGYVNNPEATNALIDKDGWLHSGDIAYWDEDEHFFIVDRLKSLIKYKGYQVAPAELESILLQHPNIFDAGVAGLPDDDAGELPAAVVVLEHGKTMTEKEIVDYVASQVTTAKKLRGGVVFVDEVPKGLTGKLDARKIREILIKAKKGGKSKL
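Purified P. pyralis luciferase, 10 nM final, with Km-level 10 uM D-luciferin and 10 uM ATP in 50 mM Tris acetate pH 7.5, 10 mM Mg acetate, 0.01% Tween-20, 0.05% BSA; 6-point qHTS titration about 60 µM downward; luminescence read.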
ELG1 repair inh: blocks ELG1-dependent DNA repair in HEK293T cells; Potency, µM (highest dose often 46.1 µM), for inactives: at the highest dose activity change, negative = inhibition, most hits filed as inhibitors; hit rate 2.3% among 330,000; HEK293T ELG1-luciferase reporter, luminescence, 16 h; DNA damage induced by 5-fluorouridine; also: % is scaled to controls: 0 for no effect and ±100 for the full control effect; nearly all actives have a fitted effect of over 55% in size
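Step one: seed 2,000 cells per well. Step two: pin-transfer compound or DMSO alongside 5-fluorouridine. Step three: incubate 16 hr, 37 °C, 5% CO2. Step four: add ONE-Glo, wait 30 min, read luminescence.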
* hit, by the source's call; [ ] = another dose, or the depositor's remark. Calls follow the shape of the dose curve; as a rule, active = well fitted curve in the direction sought with a large enough effect; inconclusive = small, poorly fitted or top-dose-only effect, or another doubt; inactive = no such curve, though single readings can be large; an effect the other way counts as inactive or inconclusive. Potency is read from the fitted curve at half-maximal effect.

Results for Cc1cc(NC(=O)c2ccccc2)ncc1NC(=O)c1cccs1 ?
SMN2 splice up: 11µM*; Rab9 prom act: 4µM*; NPC1 prom act: 3.5µM*; ELG1 genotoxic: inconclusive; FLuc counter: 15µM*; ELG1 repair inh: inconclusive

What do the screens show for `S=c1[nH]c2cc3ccccc3cc2[nH]1`?
Rab9 prom act: 3%; NPC1 prom act: 14%; ELG1 genotoxic: inconclusive; FLuc counter: 4.8µM*; ELG1 repair inh: inconclusive

Results for COC(=O)c1ccc(NC(=O)Nc2ccccc2C)cc1 ?
SMN2 splice up: -21%; Rab9 prom act: inconclusive; NPC1 prom act: inconclusive; ELG1 genotoxic: 5%; FLuc counter: 4.8µM*; ELG1 repair inh: -14%

What do the screens show for `Clc1ccc(-c2csc(=Nc3cccnc3)n2CCCn2ccnc2)cc1Cl`?
SMN2 splice up: -46%; Rab9 prom act: -6%; NPC1 prom act: 7%; ELG1 genotoxic: -13%; FLuc counter: 1%; ELG1 repair inh: 8.2µM*

Results for Cc1nn(-c2ccccc2)c(Cl)c1/C=N/NC(=O)C1COc2ccccc2O1 (stereo unspecified) ?
SMN2 splice up: 0%; Rab9 prom act: -1%; NPC1 prom act: -2%; ELG1 genotoxic: 3%; FLuc counter: 7.6µM*; ELG1 repair inh: -28%

Results for CCOc1ccc2nc(NC(=O)c3ccccc3)sc2c1 ?
SMN2 splice up: 1.3µM*; FLuc counter: 0.54µM*

Results for CCc1ccc(-c2nc(CSCC(=O)N3CCN(c4ccccn4)CC3)c(C)o2)cc1 ?
Rab9 prom act: -26%; NPC1 prom act: -10%; ELG1 genotoxic: -11%; FLuc counter: inconclusive; ELG1 repair inh: inconclusive

Results for COc1ccc(-n2nnnc2SC(C)C(=O)NC2CCCC2)cc1 (stereo unspecified) ?
Rab9 prom act: -3%; NPC1 prom act: -2%; ELG1 genotoxic: -4%; FLuc counter: 1%; ELG1 repair inh: 0%

How did CCN(C(=O)CSc1nnc(-c2c[nH]c3ccccc23)n1C1CC1)C1CCS(=O)(=O)C1 (stereo unspecified) do in these assays?
Rab9 prom act: -2%; NPC1 prom act: -7%; ELG1 genotoxic: 2%; FLuc counter: 3%; ELG1 repair inh: 15%

How did CC(NS(=O)(=O)c1ccc(OCC(=O)Nc2cccc([N+](=O)[O-])c2)cc1)c1ccccc1 (stereo unspecified) do in these assays?
SMN2 splice up: -25%; Rab9 prom act: -7%; NPC1 prom act: 0%; ELG1 genotoxic: -8%; FLuc counter: 6%; ELG1 repair inh: inconclusive

Results for COc1ccc(OCc2cc(C(=O)NC3CCOCC3)no2)c2ccccc12 ?
Rab9 prom act: 4%; NPC1 prom act: -4%; ELG1 genotoxic: 0%; FLuc counter: -5%; ELG1 repair inh: 12%

What do the screens show for `Cc1ccn2c(Nc3ccc4c(c3)OCO4)c(-c3ccco3)nc2c1`?
SMN2 splice up: 15%; FLuc counter: 6µM*

How did O=C(NCc1ccc(F)cc1)c1cnc2sccn2c1=O do in these assays?
SMN2 splice up: -5%; Rab9 prom act: 2%; NPC1 prom act: 0%; ELG1 genotoxic: 0%; FLuc counter: -1%; ELG1 repair inh: 3%

What do the screens show for `COc1ccccc1C1N=C(c2ccccc2C)NO1` (stereo unspecified)?
Rab9 prom act: inconclusive; NPC1 prom act: 21%; ELG1 genotoxic: 10µM*; FLuc counter: 8.5µM*; ELG1 repair inh: inconclusive

What do the screens show for `CSc1ccccc1C(=O)Nc1ccc2c(c1)CCC2`?
Rab9 prom act: 2%[1.84 µM]; NPC1 prom act: inconclusive; ELG1 genotoxic: inconclusive; FLuc counter: 15µM*; ELG1 repair inh: inconclusive

Results for COc1ccc(-c2nc3c4ccccc4n(CC(=O)N4CCN(c5ccccc5OC)CC4)c(=O)n3n2)cc1 ?
FLuc counter: 2%

Results for CCC(Sc1nc2ccncc2[nH]1)C(=O)Nc1ccc(C)c(Cl)c1 (stereo unspecified) ?
Rab9 prom act: 0%; NPC1 prom act: -4%; ELG1 genotoxic: 0%; FLuc counter: 2%; ELG1 repair inh: 6%

Results for CCn1c(CCCOc2ccc(Cl)cc2Cl)n[nH]c1=S ?
Rab9 prom act: 15%; NPC1 prom act: 0%; ELG1 genotoxic: 3%; FLuc counter: inconclusive; ELG1 repair inh: 5%

How did C=CCn1c(-c2ccc(C)cc2)nc2ccccc21 do in these assays?
SMN2 splice up: -22%; Rab9 prom act: 18%; NPC1 prom act: 11%; ELG1 genotoxic: inconclusive; FLuc counter: 11µM*; ELG1 repair inh: inconclusive

How did Cc1ccccc1-c1noc(C(C)NC(=O)c2ccco2)n1 (stereo unspecified) do in these assays?
SMN2 splice up: -3%; Rab9 prom act: -2%; NPC1 prom act: 1%; ELG1 genotoxic: -2%; FLuc counter: -1%; ELG1 repair inh: -5%

Results for Cc1ccc(N2C(=O)c3ccc(N)cc3C2=O)cc1C ?
SMN2 splice up: 14%; Rab9 prom act: 4µM*; NPC1 prom act: 2.5µM*; ELG1 genotoxic: inconclusive; FLuc counter: 11µM*; ELG1 repair inh: inconclusive

Results for CCOC(=O)c1c(C)[nH]c(CCC(=O)NCCCN2CCN(c3ccccc3F)CC2)c1C ?
FLuc counter: 1%

How did Cc1ccc(OCCN2C(=O)C(=O)c3cc(C)ccc32)cc1 do in these assays?
SMN2 splice up: -36%; Rab9 prom act: -12%; NPC1 prom act: -11%; ELG1 genotoxic: inconclusive; FLuc counter: 15µM*; ELG1 repair inh: -1%

How did CC(C)(C)OC(=O)N/N=C/c1c[nH]c2ccccc12 do in these assays?
Rab9 prom act: 25%; NPC1 prom act: 22%; ELG1 genotoxic: 15%; FLuc counter: 9.5µM*; ELG1 repair inh: inconclusive

What do the screens show for `Cc1c(NC(=O)/C(C#N)=C/c2ccc(-c3ccc(Cl)cc3)o2)c(=O)n(-c2ccccc2)n1C`?
SMN2 splice up: -35%; Rab9 prom act: -1%; NPC1 prom act: -6%; ELG1 genotoxic: -9%; FLuc counter: inconclusive; ELG1 repair inh: 16µM*

Compound activity: PubChem BioAssay, National Center for Advancing Translational Sciences (NCATS)
